{"source": "PubChem BioAssay (NCATS)", "target": "Cellular tumor antigen p53 (Homo sapiens) (UniProt P04637)", "sequence (P04637 whole entry, looked up)": "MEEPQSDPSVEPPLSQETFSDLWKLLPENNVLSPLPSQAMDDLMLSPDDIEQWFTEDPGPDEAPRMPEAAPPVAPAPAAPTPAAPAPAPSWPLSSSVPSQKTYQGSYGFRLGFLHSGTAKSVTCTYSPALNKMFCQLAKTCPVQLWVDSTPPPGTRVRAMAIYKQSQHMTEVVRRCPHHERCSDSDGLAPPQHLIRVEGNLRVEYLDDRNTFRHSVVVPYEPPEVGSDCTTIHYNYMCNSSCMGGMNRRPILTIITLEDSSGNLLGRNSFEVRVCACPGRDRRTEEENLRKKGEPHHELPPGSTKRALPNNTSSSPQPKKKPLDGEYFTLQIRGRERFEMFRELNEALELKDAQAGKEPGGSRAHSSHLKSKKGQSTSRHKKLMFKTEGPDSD", "experiment": "Primary qHTS for small molecule compounds that upregulate eGFP-tagged delta133p53alpha (in N-terminal) cells. (AID 2060322); also: nearly all actives have a fitted effect of over 75% in size;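 as to activation: cells pre-induced with doxycycline then dosed without doxycycline; series mostly up to about 56 µM; 0% = DMSO vehicle and 100% = reference activator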", "settings": "NCI-H358 eGFP-delta133p53alpha fluorescence, 24 h; activation: stronger effect = higher value", "procedure,_shortened": "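NCI-H358 cells pre-induced 24 h with 10 ng/ml doxycycline for eGFP-delta133p53alpha, plated dox-free and exposed 24 h at 37C to titrated compounds. Fixed, Hoechst-stained; gated GFP peak intensity by laser scanning cytometry, normalized to DMSO (0%) and 57.5 uM 5-azacytidine (100%).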", "note": "Where “and” joins values, the source holds several entries; their conditions need not be identical. Identical values can stand only once. Inconclusive results are not listed. Unmarked numbers belong to inactive results. Calls of active or inactive are those of the source. Calls follow the shape of the dose curve; as a rule, active = well fitted activation curve with a large enough effect; inconclusive = small, poorly fitted or top-dose-only effect; inactive = no such curve, though single readings can be large or run the other way. Potency is read from the fitted curve at half-maximal effect."}
{"compound": "CC(C)(O)Cn1c(NC(=O)c2ccc(-c3cn[nH]c3)s2)nc2cc(CN3CCOCC3)ccc21", "values": [{"measurement": "Potency", "result": "3.85 µM (active)"}]}
{"compound": "O=C(NCc1ccccc1)[C@H](Cc1ccccc1)NC(=O)[C@@H]1O[C@@H]1C(=O)NCCc1ccc(O)cc1", "values": [{"measurement": "activation", "result": 16.6, "unit": "%"}]}
{"compound": "Cc1cc(C)cc(OCC2CNC(=O)O2)c1", "note": "(stereo not given)", "values": [{"measurement": "activation", "result": -11.9, "unit": "%"}]}
{"compound": "CC(=O)OC[C@H]1O[C@@H](n2ncc(=O)[nH]c2=O)[C@H](OC(C)=O)[C@@H]1OC(C)=O", "values": [{"measurement": "activation", "result": -7.53, "unit": "%"}]}
{"compound": "Cc1[nH]c(C=C2C(=O)Nc3ccc(S(=O)(=O)N(C)c4cccc(Cl)c4)cc32)c(C)c1C(=O)N1CCN(C)CC1", "values": [{"measurement": "Potency", "result": "6.11 µM (active)"}]}
{"compound": "COc1cc(C(=S)N2CCOCC2)ccc1O", "values": [{"measurement": "activation", "result": -10.7, "unit": "%"}]}
{"compound": "NC(=O)n1c(O)c(C(=O)c2cccs2)c2cc(Cl)ccc21", "values": [{"measurement": "activation", "result": -6.21, "unit": "%"}]}
{"compound": "C[C@H]1C[C@@H]2[C@@H]([C@@H](O)C[C@@]3(C)[C@H]2CC[C@]3(O)C(=O)CO)[C@@]2(C)C=CC(=O)C=C12", "values": [{"measurement": "activation", "result": -16.2, "unit": "%"}]}
{"compound": "OCCc1ccccc1", "values": [{"measurement": "activation", "result": 1.69, "unit": "%"}]}
{"compound": "CCCC(=O)OC[C@@H](OC(=O)CCC)[C@@H](OC(=O)CCC)[C@H](Cn1c2nc(=O)[nH]c(=O)c-2nc2cc(C)c(C)cc21)OC(=O)CCC", "values": [{"measurement": "activation", "result": -33.3, "unit": "%"}]}
{"compound": "COc1ccc(C=CC(=O)Nc2ccccc2C(=O)O)cc1OC", "values": [{"measurement": "activation", "result": 5.12, "unit": "%"}]}
{"compound": "Cc1cc(C)c(NC(=O)CN(CC(=O)O)CC(=O)O)c(C)c1Br", "values": [{"measurement": "activation", "result": -11.9, "unit": "%"}]}
{"compound": "N[C@@H](C(=O)N[C@@H]1C(=O)N2C(C(=O)O)=C(Cl)CS[C@H]12)c1ccccc1", "values": [{"measurement": "activation", "result": "-19.2% and 26.9%"}]}
{"compound": "Nc1ccc(C(=O)Oc2ccccc2)c(O)c1", "values": [{"measurement": "activation", "result": -3.35, "unit": "%"}]}
{"compound": "CCN(CC)S(=O)(=O)c1ccc(C(=O)O)cc1", "values": [{"measurement": "activation", "result": -11.7, "unit": "%"}]}
{"compound": "CCOC(=O)O[C@]1(C(=O)OCCl)CC[C@@H]2[C@H]3CCC4=CC(=O)C=C[C@]4(C)[C@@H]3[C@@H](O)C[C@@]21C", "values": [{"measurement": "activation", "result": -2.28, "unit": "%"}]}
{"compound": "CC(C)NCC(O)c1ccc2ccccc2c1", "note": "(stereo not given)", "values": [{"measurement": "activation", "result": -2.82, "unit": "%"}]}
{"compound": "Nc1ccc(S(=O)(=O)Nc2ccccn2)cc1", "values": [{"measurement": "activation", "result": "-36.8% and 13.3%"}]}
{"compound": "CCC(=O)Nc1ccc(O)cc1", "values": [{"measurement": "activation", "result": -18.6, "unit": "%"}]}
{"compound": "CCOC(=O)c1ccccc1O", "values": [{"measurement": "activation", "result": -2.51, "unit": "%"}]}
{"compound": "CCCCOC(=O)c1ccc(O)cc1", "values": [{"measurement": "activation", "result": -13, "unit": "%"}]}
{"compound": "COc1ccc(C2C(=O)c3ccccc3C2=O)cc1", "values": [{"measurement": "activation", "result": -15.9, "unit": "%"}]}
{"compound": "Nc1nc(-c2ccccc2)c(Br)c(=O)[nH]1", "values": [{"measurement": "activation", "result": -12.6, "unit": "%"}]}
{"compound": "C=C1C(=O)O[C@H]2[C@@H]1CCC(C)=CCC[C@@]1(C)O[C@@H]21", "values": [{"measurement": "Potency", "result": "19.3 µM (active)"}]}
{"compound": "O=C(O)c1ccccc1S", "values": [{"measurement": "activation", "result": 19.8, "unit": "%"}]}
{"compound": "CN(C)[C@@H]1C(=O)C(C(N)=O)=C(O)[C@@]2(O)C(=O)C3=C(O)c4c(O)cccc4C[C@H]3C[C@@H]12", "values": [{"measurement": "Potency", "result": "17.4 µM (active)"}]}
{"compound": "CC(C)n1c(C=C[C@H](O)C[C@H](O)CC(=O)O)c(-c2ccc(F)cc2)c2ccccc21", "values": [{"measurement": "activation", "result": -24.6, "unit": "%"}]}
{"compound": "COc1ccc2cc(C=O)ccc2c1", "values": [{"measurement": "activation", "result": -1.69, "unit": "%"}]}
{"compound": "CCOC(=O)c1c(N)sc2c1CCN(Cc1ccccc1)C2", "values": [{"measurement": "Potency", "result": "15.5 µM (active)"}]}
{"compound": "CO[C@H]1C=CO[C@@]2(C)Oc3c(C)c(O)c4c(O)c(c(C=NN5CCN(C)CC5)c(O)c4c3C2=O)NC(=O)C(C)=CC=C[C@H](C)[C@H](O)[C@@H](C)[C@@H](O)[C@@H](C)[C@H](OC(C)=O)[C@H]1C", "values": [{"measurement": "activation", "result": 3.33, "unit": "%"}]}
{"compound": "Cc1nc2ccccc2n1Cc1ccc(Cl)cc1", "values": [{"measurement": "activation", "result": -11.7, "unit": "%"}]}
{"compound": "O=C(/C=C/c1ccccc1)OCc1ccccc1", "values": [{"measurement": "activation", "result": -23.2, "unit": "%"}]}
{"compound": "CCC(=C(CC)c1ccc(O)cc1)c1ccc(O)cc1", "values": [{"measurement": "activation", "result": -17, "unit": "%"}]}
{"compound": "O=C1C(c2[nH]c3ccccc3c2O)=Nc2ccccc21", "values": [{"measurement": "activation", "result": -0.565, "unit": "%"}]}
{"compound": "Cc1cn([C@H]2C[C@H](F)[C@@H](CO)O2)c(=O)[nH]c1=O", "values": [{"measurement": "activation", "result": 0.837, "unit": "%"}]}
{"compound": "CNC(=O)CN(CCN(CCN(CC(=O)[O-])CC(=O)NC)CC(=O)[O-])CC(=O)[O-].O.[Gd+3]", "values": [{"measurement": "activation", "result": 0.837, "unit": "%"}]}
{"compound": "COC(=O)N/N=C/c1c[n+]([O-])c2ccccc2[n+]1[O-]", "values": [{"measurement": "activation", "result": -30.1, "unit": "%"}]}
{"compound": "Cc1cccn2c(=O)c(-c3nnn[nH]3)cnc12", "values": [{"measurement": "activation", "result": -7.34, "unit": "%"}]}
{"compound": "Cc1ccc(O)c(-n2nc3ccccc3n2)c1", "values": [{"measurement": "activation", "result": 7.53, "unit": "%"}]}
{"compound": "O=C1C(O)=C(O)C(=O)C(O)=C1O", "values": [{"measurement": "activation", "result": -14.1, "unit": "%"}]}
